Results taken from PubChem BioAssay.
Inconclusive results are not listed. The source made the active and inactive calls.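 The calls were made as follows, unless noted: active = viability at or below 10% of carrier control in both of two separate runs; inconclusive = viability at or below 10% in only one of the two runs; inactive = the rest.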

Columns and labels:
[1] = Her2 expression decrease, cell viability multiplex – SKBR3 breast tumor cells, AlphaScreen, ATP viability, primary screen (AID 461;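 active = Her2 level under about 52% in both replicate screens, with viability over 70% of control, limit read from the data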;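 as to Her2 level: lower value means less Her2 protein in the cells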;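 as to viability: percent of carrier control wells set as 100% viability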); conditions: SKBR3 Her2 protein level, 18-24 h, measured here: SKBR3 viability, ATP luminescence, at 10 µM
[2] = molecular target: Receptor tyrosine-protein kinase erbB-2 (Homo sapiens) (UniProt P04626); test: as above; conditions: 18-24 h, at 10 µM, stronger effect = lower value
Chain of Receptor tyrosine-protein kinase erbB-2 (Homo sapiens) (P04626 whole entry, looked up): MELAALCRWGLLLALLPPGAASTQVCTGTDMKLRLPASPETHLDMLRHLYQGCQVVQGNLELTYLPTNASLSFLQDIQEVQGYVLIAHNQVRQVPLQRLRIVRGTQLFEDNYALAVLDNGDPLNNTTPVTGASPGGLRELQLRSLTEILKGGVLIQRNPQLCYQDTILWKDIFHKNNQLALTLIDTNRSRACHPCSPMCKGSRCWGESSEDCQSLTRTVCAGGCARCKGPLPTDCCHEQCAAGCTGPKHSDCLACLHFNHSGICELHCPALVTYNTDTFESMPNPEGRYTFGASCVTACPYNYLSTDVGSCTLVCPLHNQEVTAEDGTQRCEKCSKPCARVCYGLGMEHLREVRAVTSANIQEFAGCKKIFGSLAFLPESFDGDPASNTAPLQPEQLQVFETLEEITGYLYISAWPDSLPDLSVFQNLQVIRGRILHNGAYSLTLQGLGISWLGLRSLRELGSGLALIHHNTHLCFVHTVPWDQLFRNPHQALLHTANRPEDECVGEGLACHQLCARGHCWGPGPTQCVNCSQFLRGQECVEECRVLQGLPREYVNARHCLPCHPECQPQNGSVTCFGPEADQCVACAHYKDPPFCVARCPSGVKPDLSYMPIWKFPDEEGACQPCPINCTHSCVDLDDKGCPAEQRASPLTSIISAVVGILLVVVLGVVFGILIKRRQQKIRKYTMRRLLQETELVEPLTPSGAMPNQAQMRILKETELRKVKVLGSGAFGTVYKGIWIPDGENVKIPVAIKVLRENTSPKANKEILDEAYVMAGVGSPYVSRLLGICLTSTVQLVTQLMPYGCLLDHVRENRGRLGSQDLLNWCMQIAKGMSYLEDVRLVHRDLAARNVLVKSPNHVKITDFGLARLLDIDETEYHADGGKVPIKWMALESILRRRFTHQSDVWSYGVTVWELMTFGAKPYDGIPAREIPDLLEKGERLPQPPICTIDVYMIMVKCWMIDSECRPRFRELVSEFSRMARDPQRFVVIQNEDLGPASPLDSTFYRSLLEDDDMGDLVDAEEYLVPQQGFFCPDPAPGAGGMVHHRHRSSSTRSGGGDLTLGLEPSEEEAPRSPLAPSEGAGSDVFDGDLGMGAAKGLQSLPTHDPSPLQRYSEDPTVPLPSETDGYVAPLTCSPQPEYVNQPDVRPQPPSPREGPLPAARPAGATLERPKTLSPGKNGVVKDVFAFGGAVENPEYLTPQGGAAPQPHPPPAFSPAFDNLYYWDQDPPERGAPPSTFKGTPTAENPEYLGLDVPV

[3] = reduced viability of SK-BR-3 breast cancer cells – cell-based, 24 h, human, pilot screen (AID 572); conditions: SK-BR-3 viability, CellTiter-Glo luminescence, at 10 µM, stronger effect = lower value;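 also: compound exposure lasted between 18 and 24 h rather than exactly 24 h; 100% = carrier-treated control wells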
[4] = HUVEC growth inhibition – cell-based, human, primary screen (AID 575;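 active = viability at or below 30% in both replicate assays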;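 also: 100% = median of untreated cell wells with 0.1% DMSO on each plate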); conditions: HUVEC proliferation, CellTiter-Glo luminescence, 72 h; at 10 µM; stronger effect = lower value
[5] = H69AR cell proliferation blockers – human, duplicate replicates, primary screen (AID 580;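 active = viability at or under a set limit in both replicates, limit being median viability minus 3 SD, cut at about 48% in these data, passing the limit was not always enough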;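 also: 100% = mean luminescence of untreated wells and 0% = no signal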); conditions: H69AR lung tumor cells viability, ATP luminescence, 72 h; at 10 µM; stronger effect = lower value
[6] = MRP1 drug-resistance reversers in H69AR cells – cell-based, doxorubicin co-treatment, pilot screen (AID 601;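 active = viability loss from added drug above about 55%, and viability with drug at most 40%, in both replicates, limit read from the data, passing the limit was not always enough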); conditions: CellTiter-Glo, 72 h, at 10 µM; for differential viability (reversal): stronger effect = higher value
[7] = yeast transport mutant growth inhibition pilot in 384-well plates, post-Golgi transport modulator project (AID 636; in the data active = inhibition above about 31%); conditions: absorbance 615 nm, about 18 h, stronger effect = higher value
[8] = growth suppression of yeast trafficking mutant, preliminary HTS, modulators of trafficking downstream of Golgi apparatus project, 1536-format plate, OD 615 nm (AID 637; in the data active = inhibition above about 30%); conditions: yeast transport mutant growth, absorbance 615 nm, 18 h; stronger effect = higher value
[9] = S. cerevisiae growth inhibition in permissive medium (OD615), pilot counter-assay for S. cerevisiae lifespan shortening project, permissive growth control (AID 705;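 active = growth inhibition above 25% in both replicates, a cutoff set 3 SD above the mean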); conditions: OD615, 24 h, at 10 µM, stronger effect = higher value
[10] = S. cerevisiae growth inhibition in restrictive medium, OD615, pilot screen, restrictive growth control, yeast lifespan reduction project (AID 706;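 active = growth inhibition above a set limit, 3 SD over mean compound inhibition, in both replicates, cut at about 43% in these data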;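 also: modified DeaD lifespan yeast strain shifted to restrictive glucose medium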); conditions: OD615, 48 h, at 10 µM, stronger effect = higher value
[11] = doxorubicin toxicity protection in MRP-1 cells – H69AR cells, CellTiter-Glo, duplicate, MRP-1 activator project, pilot screen (AID 807;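 active = viability increase at or above a cutoff of the median across tested compounds plus 3 SD, cut at about 8.5% in these data, passing the limit was not always enough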;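 also: compound pretreatment 18-22 h then 72 h combined with doxorubicin; 0% = doxorubicin alone and 100% = vehicle without doxorubicin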); conditions: H69AR viability with doxorubicin, CellTiter-Glo luminescence; at 10 µM; stronger effect = higher value
[12] = viability of HCT116 without oncogenic beta-catenin – human colon tumor cells, pilot screen (AID 823;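 active = cell viability at or below a set limit in both duplicate runs, the limit being the all-compound median minus 4 SD, cut at about 23% in these data, passing the limit was not always enough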;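 also: 0% = wells killed by 20 µM Hyamine and 100% = untreated DMSO cell wells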); conditions: HCT116 beta-catenin knockout viability, CellTiter-Glo, 60 h; at 10 µM; stronger effect = lower value
[13] = viability of PTEN-null HCT116 cells – cell-based, HCT116 clonal line, CellTiter-Glo, pilot screen (AID 824;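 active = viability at or below 27.92% in each of two runs, the all-compound median minus 4 SD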;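 also: 0% = 20 µM Hyamine control and 100% = vehicle cell control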); conditions: HCT116 PTEN-deleted viability, 60 h, at 10 µM, stronger effect = lower value
[14] = RAM pathway blockade in budding yeast – dse1pr::URA3 reporter, 5-FOA selection, pilot screen (AID 869;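 active = inhibition over a set limit, the all-compound mean plus 3 SD, in both replicate runs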;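 also: 0% = DMSO wells with no growth and 100% = 10 µM 1-NA-PP1 with full growth; RAM network block rescues cells from 5-FOA so hits raise OD615 growth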); conditions: S. cerevisiae dse1pr::URA3 5-FOA growth, OD615, 2 d; at 10 µM; stronger effect = higher value; strain carries analog-sensitive mutant Cbk1 kinase
[15] = RAM signaling pathway blockade in yeast – S. cerevisiae, Pdr1DBD-CYC8 efflux-inhibited sensitized strain, primary screen (AID 1298;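 active = RAM network inhibition above 8.4% in each of two replicates, 3 SD over the compound average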;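 also: 0% = DMSO untreated cells without growth and 100% = 10 µM 1-NA-PP1 full growth; higher means more yeast growth rescued from 5-FOA killing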); conditions: S. cerevisiae cbk1-as DSE1-URA3 strain, 5-FOA growth OD615, 2 d; at 50 µM; stronger effect = higher value
[16] = H69AR cells + 2 uM doxorubicin, measured here: viability with 2 uM doxorubicin, stronger effect = lower value
[17] = H69AR cells, compound alone cytotoxicity

SMILES	viability [1]	Her2 level [2]	viability [3]	viability [4]	viability [5]	differential viability (reversal) ([6]; H69AR cells + 2 uM doxorubicin)	viability [6, 16]	viability [6, 17]	inhibition [7]	inhibition [8]	growth inhibition [9]	growth inhibition [10]	viability increase [11]	viability [12]	viability [13]	inhibition [14]	RAM network inhibition [15]
CCCCc1nc2ccccc2n2cc3c(=O)n(C)c(=O)n(C)c3c12	86%	86% (inactive)	86% (inactive)	106% (inactive)	89.6% (inactive)	4.81% (inactive)	84.8%	89.6%	0% (inactive)	2.17% (inactive)	-9.65% (inactive)	-16.2% (inactive)	-4.07% (inactive)	95.8% (inactive)	89.2% (inactive)	1.36% (inactive)	0.47% (inactive)
O=C1CCCCCC1C1(O)C(=O)Nc2ccccc21 (stereo not drawn)	100%	96.5% (inactive)	100% (inactive)	87.9% (inactive)	95.7% (inactive)	1.21% (inactive)	94.4%	95.7%	-4.68% (inactive)	-1.67% (inactive)	-0.65% (inactive)	-10.4% (inactive)	-2.3% (inactive)	99.7% (inactive)	95% (inactive)	1.43% (inactive)	1.29% (inactive)
Cc1cccc(CN2CCC(CNC(=O)C3CCCN(S(=O)(=O)c4cnc[nH]4)C3)CC2)c1 (stereo not drawn)	98%	95.5% (inactive)	98% (inactive)	98.8% (inactive)	89.8% (inactive)	2.14% (inactive)	87.6%	89.8%	-5.2% (inactive)	-0.66% (inactive)	-0.3% (inactive)	-2.77% (inactive)	0.07% (inactive)	101% (inactive)	106% (inactive)	1.33% (inactive)	4.03% (inactive)
COC(=O)c1ccc(-c2nn(C)c(=O)c3ccccc23)cc1	93.5%	99.5% (inactive)	93.5% (inactive)	83.8% (inactive)	94.6% (inactive)	7.75% (inactive)	86.9%	94.6%	-5.33% (inactive)	4.17% (inactive)	3.78% (inactive)	6.35% (inactive)	-2.27% (inactive)	94.3% (inactive)	91% (inactive)	0.79% (inactive)	-1.8% (inactive)
Cc1cccc(-n2ncc3c(NCCCn4ccnc4)ncnc32)c1	91.5%	93.5% (inactive)	91.5% (inactive)	111% (inactive)	88.6% (inactive)	3.66% (inactive)	84.9%	88.6%	2.13% (inactive)	-3.67% (inactive)	-2.31% (inactive)	-0.87% (inactive)	-0.65% (inactive)	92.9% (inactive)	99.5% (inactive)	1.1% (inactive)	-0.32% (inactive)
COCCn1cc(C(=O)c2ccccc2OCC(=O)Nc2cc(C)on2)cc(C#N)c1=O	82.5%	115% (inactive)	82.5% (inactive)	89% (inactive)	108% (inactive)	6.63% (inactive)	102%	108%	-2.76% (inactive)	-1.17% (inactive)	-25.8% (inactive)	-14% (inactive)	-0.5% (inactive)	92.9% (inactive)	99.5% (inactive)	1.68% (inactive)	3.2% (inactive)
COc1ccc(-c2nc(CSCC(=O)N3CCc4ccccc4C3)c(C)o2)cc1OC	88.5%	69.5% (inactive)	88.5% (inactive)	93.8% (inactive)	92.6% (inactive)	0.215% (inactive)	92.4%	92.6%	-0.38% (inactive)	-0.5% (inactive)	13.3% (inactive)	33.4% (inactive)	-3.15% (inactive)	93.9% (inactive)	89.8% (inactive)	-0.395% (inactive)	3.92% (inactive)
O=C(Cn1ncc2c1-c1ccccc1OC2)Nc1ccc(Cl)cn1	91.5%	95% (inactive)	91.5% (inactive)	80.1% (inactive)	99.3% (inactive)	7.75% (inactive)	91.5%	99.3%	-0.26% (inactive)	-5.5% (inactive)	1.63% (inactive)	0.96% (inactive)	-3.35% (inactive)	95.9% (inactive)	95.1% (inactive)	4.09% (inactive)	0.83% (inactive)
CCOc1ccc(Cn2nnc(C(=O)Nc3ccc(OC)cc3OC)c2N)cc1	96.5%	102% (inactive)	96.5% (inactive)	67.5% (inactive)	102% (inactive)	2.46% (inactive)	99.8%	102%	-1.07% (inactive)	-5.9% (inactive)	-10.3% (inactive)	-9.57% (inactive)	-4.36% (inactive)	83.3% (inactive)	82.8% (inactive)	3.14% (inactive)	4.87% (inactive)
CCCNC(=O)CS(=O)(=O)Cc1nc(-c2cccc(OC)c2)oc1C	86%	90.5% (inactive)	86% (inactive)	109% (inactive)	87.7% (inactive)	-3.96% (inactive)	91.7%	87.7%	-0.53% (inactive)	8.2% (inactive)	7.42% (inactive)	-2.08% (inactive)	-0.31% (inactive)	93.1% (inactive)	87% (inactive)	0.365% (inactive)	-0.47% (inactive)
CCOc1ccc(Cn2nnc(C(=O)Nc3cc(C)cc(C)c3)c2N)cc1	89.5%	90.5% (inactive)	89.5% (inactive)	80.4% (inactive)	86.2% (inactive)	7.9% (inactive)	78.3%	86.2%	0% (inactive)	-3.28% (inactive)	-7.71% (inactive)	1.04% (inactive)	-3.02% (inactive)	73% (inactive)	77.8% (inactive)	3.23% (inactive)	8.35% (inactive)
Cc1ccnc(NC(=O)C2CCC(CNc3c(N4CCCC4)c(=O)c3=O)CC2)c1 (stereo not drawn)	93%	93.5% (inactive)	93% (inactive)	92.2% (inactive)	90.2% (inactive)	1.23% (inactive)	89%	90.2%	-0.64% (inactive)	-3.83% (inactive)	-3.06% (inactive)	4.16% (inactive)	-1.61% (inactive)	72.4% (inactive)	71.6% (inactive)	0.595% (inactive)	-0.21% (inactive)
CCc1nnc(NC(=O)COC(=O)CN2C(=O)c3ccccc3C2=O)s1	104%	101% (inactive)	104% (inactive)	104% (inactive)	109% (inactive)	7.39% (inactive)	101%	109%	-9.32% (inactive)	-6.19% (inactive)	2.25% (inactive)	1.2% (inactive)	-1.95% (inactive)	96.8% (inactive)	89.8% (inactive)	0.785% (inactive)	5.31% (inactive)
CCOC(=O)c1csc(NC(=O)C2CCCCC2)n1	81%	90% (inactive)	81% (inactive)	95% (inactive)	96.5% (inactive)	26.3% (inactive)	70.2%	96.5%	-1.47% (inactive)	0.83% (inactive)	-5.67% (inactive)	7.35% (inactive)	2.52% (inactive)	91.4% (inactive)	94.6% (inactive)	0.89% (inactive)	0.47% (inactive)
CC1CCN(C(=O)CSc2nc3c(cnn3-c3ccccc3)c(=O)[nH]2)CC1	82.5%	92% (inactive)	82.5% (inactive)	72.1% (inactive)	72% (inactive)	7.54% (inactive)	64.4%	72%	-0.64% (inactive)	1.67% (inactive)	-6.1% (inactive)	-4.26% (inactive)	-3.8% (inactive)	98.3% (inactive)	91.1% (inactive)	1.47% (inactive)	6.5% (inactive)
COc1ccc(NC(=O)C2CCCN(S(=O)(=O)c3cccc4cccnc34)C2)cc1OC (stereo not drawn)	82%	106% (inactive)	82% (inactive)	75.4% (inactive)	67.5% (inactive)	-6.73% (inactive)	74.2%	67.5%	-4.13% (inactive)	1.67% (inactive)	-1.21% (inactive)	0.31% (inactive)	-2.32% (inactive)	80.3% (inactive)	78.6% (inactive)	2.09% (inactive)	2.55% (inactive)
COc1nc(Oc2ccc(=O)n(C)n2)nc(N(C)C)n1	81%	107% (inactive)	81% (inactive)	88.5% (inactive)	92.7% (inactive)	-2.47% (inactive)	95.1%	92.7%	1.67% (inactive)	-9% (inactive)	-3.33% (inactive)	0.62% (inactive)	0.29% (inactive)	95.2% (inactive)	101% (inactive)	2.61% (inactive)	1.59% (inactive)
CCCCn1c(NCc2ccccc2O)nc2ccccc21	98%	124% (inactive)	98% (inactive)	79.5% (inactive)	88.1% (inactive)	4.67% (inactive)	83.4%	88.1%	-4.27% (inactive)	-2.33% (inactive)	-1.67% (inactive)	-11.8% (inactive)	-5.25% (inactive)	79.7% (inactive)	75.1% (inactive)	0.34% (inactive)	3.36% (inactive)
COc1ccc(-c2nc3c(n2O)CCC/C3=N\O)cc1	89.5%	88.5% (inactive)	89.5% (inactive)	67.4% (inactive)	86.5% (inactive)	5% (inactive)	81.5%	86.5%	-1.43% (inactive)	0.33% (inactive)	1.93% (inactive)	4.75% (inactive)	-4.71% (inactive)	94.2% (inactive)	96% (inactive)	0.805% (inactive)	3.84% (inactive)
